These results are taken from PubChem BioAssay (NCATS).

Values joined by “and” are separate entries in the source; they are usually repeats but may differ in a detail not shown here. Identical values can stand only once. Results filed as inconclusive are left out. Active and inactive are the calls of the source. Unless noted, the call rests on the fitted dose curve; in most records, active means well fitted curve in the direction sought with a large enough effect; inconclusive means small, poorly fitted or top-dose-only effect, or another doubt; inactive means no such curve, though single readings can be large; an effect the other way counts as inactive or inconclusive.

Assay [1] in a line: Cell Viability - LYMP2-018 (AID 985).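 Further: compound exposure lasted 24 hr at 37 °C; plate controls were DMSO only for no effect and tetraoctylammonium bromide at 92 µM for full effect; nearly all actives have a fitted effect of over 50% in size.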 In a few lines: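 Acute cytotoxicity is scored as a concentration-dependent drop in intracellular ATP after 24 hr exposure of the lymphoblastoid line in complete culture medium, measured by luciferase luminescence. Potency is expressed as AC50 from Hill modelling.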
Assay [2] can be described thus: Cell Viability - LYMP2-020 (AID 986).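 Further: cells exposed to compound for 24 h at 37 °C; plate controls were DMSO only for no effect and tetraoctylammonium bromide at 92 µM for full effect; nearly all actives have a fitted effect of over 55% in size.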 In a few lines: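 Acute cytotoxicity in a human lymphoblastoid line is scored as a concentration-dependent fall in cellular ATP after 24 hr at 37 C in complete medium. The positive control is tetraoctylammonium bromide, and potency is given as Hill-fit AC50.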
A short description of assay [3]: Cell Viability - LYMP2-022 (AID 987).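 Further: 0% = DMSO alone and full effect = tetraoctylammonium bromide at 92 µM; nearly all actives have a fitted effect of over 55% in size.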 In a few lines: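 Acute toxicity in a human lymphoblastoid line is scored as decreased intracellular ATP after 24 hr compound treatment at 37 C. ATP is measured by CellTiter-Glo luminescence; curves are fitted with the Hill equation to give AC50.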
Assay [4] in a line: Cell Viability - LYMP2-026 (AID 989).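 Further: cells exposed to compound for 24 h at 37 °C; on the % scale 0 is the no-effect control and ±100 the full control effect; nearly all actives have a fitted effect of over 50% in size.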 In a few lines: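 Concentration-dependent loss of intracellular ATP in human lymphoblastoid cells after 24 hr at 37 C, quantified by luciferase luminescence. AC50 derived from standard Hill equation.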
Assay [5] deals with Alpha-galactosidase A (Homo sapiens) (UniProt P06280). Kind of assay: Counterscreen for Glucocerebrosidase Inhibitors: qHTS Assay for Human alpha-Galactosidase at pH 4.5 (AID 992). Further: 0% is about no effect. A digest of the protocol: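 Enzyme at 2 nM final was combined with compound (0.7 nM to 77 uM) and 80 uM 4-methylumbelliferyl alpha-D-galactopyranoside in 50 mM citric acid, 0.005% Tween-20, pH 4.5. After 20 min at room temperature, fluorescence was read (Ex 365/Em 440 nm); AC50 came from Hill fits.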
Sequence of Alpha-galactosidase A (Homo sapiens) (P06280 whole entry, looked up): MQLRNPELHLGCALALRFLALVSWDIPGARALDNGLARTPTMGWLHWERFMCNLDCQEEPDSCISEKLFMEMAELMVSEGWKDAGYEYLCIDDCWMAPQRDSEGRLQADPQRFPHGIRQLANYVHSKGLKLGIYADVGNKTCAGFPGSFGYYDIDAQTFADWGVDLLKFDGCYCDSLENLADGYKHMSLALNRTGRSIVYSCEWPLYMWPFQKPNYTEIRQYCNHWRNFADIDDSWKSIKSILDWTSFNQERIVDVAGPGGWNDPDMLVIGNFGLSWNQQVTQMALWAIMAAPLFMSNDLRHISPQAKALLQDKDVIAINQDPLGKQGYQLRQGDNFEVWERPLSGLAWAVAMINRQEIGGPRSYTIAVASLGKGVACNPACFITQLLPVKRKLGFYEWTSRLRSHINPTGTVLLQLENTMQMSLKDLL

Assay [6] can be described thus: Cell Viability - LYMP1-002 - Assay at 40 hr (AID 994).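 Further: 0% = DMSO only and full inhibition = 92 µM tetraoctylammonium bromide; nearly all actives have a fitted effect of over 60% in size.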 In a few lines: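 Viability in the human lymphoblastoid line was measured as intracellular ATP via CellTiter-Glo after 40 hr compound exposure. Tetraoctylammonium bromide served as positive control.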
Assay [7] deals with alpha-glucosidase (Oryza sativa, rice) (UniProt Q653V4). Kind of assay: Counterscreen for Glucocerebrosidase Inhibitors: qHTS Assay for Rice alpha-Glucosidase at pH 5.0 (AID 997).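 Further: 0% = full activity with enzyme and -100% = basal without enzyme.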 A digest of the protocol: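 Rice alpha-glucosidase (4 nM final) with 400 uM 4-methylumbelliferyl-alpha-D-glucopyranoside in citrate buffer pH 5.0, 20 min at room temperature, stopped at pH 10; fluorescence 365/440 nm, compounds 0.7 nM–77 uM, AC50 from Hill fits.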
On the technique in general: A counterscreen serves to expose hits that act by an unwanted route or on another target.

Assay [8] in a line: Validation of Assay for Modulators of Lamin A Splicing (AID 1459; active means well fitted curve in the direction sought with a large enough effect in the signal ratio; the % refers to the signal ratio;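 further: cells exposed to compound for two days before reading; 0% is about no effect; ratio rise marks activators and ratio drop marks inhibitors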). In a few lines: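 Readout: ratio of GFP (500-530 nm) to RFP (575-640 nm) total object intensity by 488 nm laser-scanning cytometry after 48 hrs. Cells were HeLa S3 clones carrying lamin A-EGFP minigene plus DsRed2 viability reporter; vehicle 0.5% DMSO final.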
Assay [9] is described as follows: qHTS Assay for Lipid Storage Modulators (AID 1519; calls by dose curve; on activity change, negative = inhibition: on the % scale 0 is the no-effect control and ±100 the full control effect). The following applies: Drosophila S3 cells, BODIPY lipid droplet/cell ratio, laser cytometry, cells loaded with oleic acid. In a few lines:
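Cells seeded at 5,000 per well were treated with compounds over a concentration series and loaded with oleic acid (400 uM, as added). Lipid droplet fluorescence (488 nm excitation, 500-530 nm channel) was read by laser-scanning cytometry and normalized to 20 uM Triacsin C.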
Background: qHTS replaces the single test concentration by a dilution series.

Assay [10] deals with DNA repair nuclease/redox regulator APEX1 (Homo sapiens) (UniProt P27695). In words: qHTS Validation Assay for Inhibitors of the Human Apurinic/apyrimidinic Endonuclease 1 (APE1) (AID 1705;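 further: TAMRA fluorescence gain over two minutes as APE1 cuts a quenched THF abasic duplex; on the % scale 0 is the no-effect control and ±100 the full control effect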). A digest of the protocol:
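Read-out: TAMRA fluorescence (525 nm ex, 598 nm em) from cleavage of a quenched THF abasic-site duplex, 50 nM final; activity taken as intensity change between third and first of three reads 60 s apart.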

Assay [11] can be described thus: Counterscreen for APE1 Inhibitors: Fluorescent Dye Displacement Validation Assay (AID 1707).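 Further: plate controls were ThO with dsDNA and no compound for no effect and ThO without dsDNA for full effect.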 A digest of the protocol:
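Thiazole Orange displacement from dsDNA: 250 nM ThO with 50 nM TAMRA-labelled abasic-site (tetrahydrofuran) duplex in 50 mM Tris-HCl pH7.5, 50mM NaCl, 2 mM MgCl2, 0.01% Tween-20. Loss of endpoint fluorescence (ex 480 nm, em 540 nm) flags DNA binders.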

For assay [12], the target named is Endonuclease 4 (Escherichia coli (strain K12)) (UniProt P0A6C1). Kind of assay: Counterscreen for APE1 Inhibitors: qHTS Validation Assay for Inhibitors of Endonuclease IV (AID 1708). Further: on the % scale 0 is the no-effect control and ±100 the full control effect. In a few lines: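 Enzymatic AP-site incision assay using a double-stranded THF substrate labelled with TAMRA and BHQ-2; released fluorescence signals activity. Enzyme 2 nM, substrate 50 nM, 15 min compound preincubation.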

The nature of assay [13]: qHTS for differential inhibitors of proliferation of Plasmodium falciparum line 7G8 (AID 1815).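 Further: parasite growth measured after three days of incubation.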 Further: potency means the concentration at half of the fitted maximal effect.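 On activity change, negative = inhibition: plate controls were vehicle wells for no effect and reference inhibitor wells for full effect.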
Assay [14] can be described thus: qHTS for differential inhibitors of proliferation of Plasmodium falciparum line GB4 (AID 1816).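 Further: parasite growth measured after 72 h incubation.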 Further: potency means the concentration at half of the fitted maximal effect.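 On activity change, negative = inhibition: 0% = vehicle DMSO and -100% = reference inhibitor.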 The settings on record: Potency: Plasmodium falciparum GB4 proliferation inhibition.
Assay [15] is described as follows: qHTS for differential inhibitors of proliferation of Plasmodium falciparum line 3D7 (AID 1876). Further: potency means the concentration at half of the fitted maximal effect.
A short description of assay [16]: qHTS for differential inhibitors of proliferation of Plasmodium falciparum line D10 (AID 1877).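 Further: parasites grown with compound for 72 h before DNA staining; plate controls were vehicle wells for no effect and reference inhibitor wells for full effect.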
Assay [17] in a line: qHTS for differential inhibitors of proliferation of Plasmodium falciparum line Dd2 (AID 1882).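 Further: compound exposure of 72 h on infected erythrocytes; plate controls were DMSO vehicle for no effect and 0.29 µM artemisinin for full effect; nearly all actives have a fitted effect of over 65% in size.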 The following applies: Potency: Plasmodium falciparum Dd2 proliferation inhibition. A digest of the protocol: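 SYBR Green I DNA fluorescence read-out, ex 485/em 535 nm. Signals were normalized to 0.29 uM artemisinin and DMSO wells, then corrected using vehicle-only plates flanking each stack. Parasite growth ran 72 h in erythrocytes before lysis.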

Assay [18] can be described thus: qHTS for differential inhibitors of proliferation of Plasmodium falciparum line W2 (AID 1883).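 Further: parasites grown with compound for 72 h before lysis and staining.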 Further: potency means the concentration at half of the fitted maximal effect.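 On activity change, negative = inhibition: 0% = vehicle wells and -100% = control inhibitor wells.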 The settings on record: Potency: Plasmodium falciparum W2 proliferation inhibition.
Assay [19] in a line: qHTS for differential inhibitors of proliferation of Plasmodium falciparum line HB3 (AID 1886).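 Further: parasites grown with compound for 72 h before SYBR Green readout.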 Further: potency means the concentration at half of the fitted maximal effect.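 On activity change, negative = inhibition: plate controls were vehicle for no effect and reference inhibitor for full effect.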 The settings on record: Potency: Plasmodium falciparum HB3 proliferation inhibition.
Setting [20] is: measured here: cell count channel max response.
[21] abbreviates: measured here: lipid channel max response.

Sequence of DNA repair nuclease/redox regulator APEX1 (Homo sapiens) (P27695 whole entry, looked up): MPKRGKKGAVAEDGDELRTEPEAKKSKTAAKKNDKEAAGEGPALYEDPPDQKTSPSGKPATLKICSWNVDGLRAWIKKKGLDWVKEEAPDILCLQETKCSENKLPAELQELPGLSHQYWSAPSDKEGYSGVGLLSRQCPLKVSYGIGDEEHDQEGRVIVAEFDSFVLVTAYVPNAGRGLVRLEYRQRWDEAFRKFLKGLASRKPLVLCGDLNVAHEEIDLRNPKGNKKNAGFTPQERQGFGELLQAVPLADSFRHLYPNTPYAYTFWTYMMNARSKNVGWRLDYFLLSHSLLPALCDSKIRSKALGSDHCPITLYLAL

On to `O=c1c(-c2ccc(O)cc2)coc2cc(O)ccc12`, for which the Potency entry in assay [1], in [2], in [3], in assay [4], in [6] and in [13] was “inactive” in each case. The Potency entry in assay [14], in assay [15], in assay [16], in [17], in assay [18] and in [19] was “inactive” throughout. In addition, the call in [5], in assay [7], in [8], in [10], in [11] and in assay [12] was inactive. Also, in [9] (at 57.5 µM (top of the series)), the activity change, negative = inhibition is 2.37% (inactive) and 2.36% (inactive) and 1.08% (inactive). For the same molecule, the max response in assay [9] (setting [20]) is 20.5% and -6.62% and -6.98%; in assay [9] (setting [21]), 24.2% and -1.3% and -6.64%.

On to `CC(C)[C@H](CO)Nc1nc(Nc2ccc(C(=O)O)c(Cl)c2)c2ncn(C(C)C)c2n1`, for which the activity change, negative = inhibition in assay [9] (at 57.5 µM (top of the series)) is 6.65% (inactive). For the same molecule, the max response in assay [9] (setting [20]) is 12.5%; in [9] (setting [21]) it was 19.1%.

With `CCCNC(=O)NS(=O)(=O)c1ccc(Cl)cc1`, the Potency entry in assay [1], in [2], in assay [3], in [4], in [6] and in assay [13] was “inactive” each time. Further, the Potency result in assay [14], in assay [15], in assay [16], in assay [17], in assay [18] and in [19] was “inactive” throughout. The molecule was called inactive in assay [5], in [7], in [10], in assay [11] and in assay [12]. In addition, in assay [9] (at 25.7 µM (top of the series)), the activity change, negative = inhibition is -1.71% (inactive). Also, the max response is 8.45% in [9] (setting [20]) and 7.5% in assay [9] (setting [21]).

As to `Clc1ccc(Cn2c(CN3CCCC3)nc3ccccc32)cc1`, the molecule was classed as inactive in [5], in assay [7], in [8], in assay [10], in assay [11] and in [12]. Also, the activity change, negative = inhibition in [9] (at 25.7 µM (top of the series)) was -4.13% (inactive). Besides, the max response in assay [9] (setting [20]) is -8.03%; in assay [9] (setting [21]) it was -12.8%. The Potency is 7.08 µM (active) in assay [13]; 10 µM (active) in [14]; 11.2 µM (active) in assay [15]; 5.62 µM (active) in assay [18]; 11.2 µM (active) in assay [19].

As for `c1ccc2c(Cc3c[nH]c4ccccc34)c[nH]c2c1`, the activity change, negative = inhibition in [9] (at 57.5 µM (top of the series)) was 12.9% (inactive). Further, the max response in [9] (setting [20]) worked out at 7.31%; in assay [9] (setting [21]) it was 20.3%.

For `CCCCCCCCCCCC1=C(O)C(=O)C=C(O)C1=O`, in assay [9] (at 57.5 µM (top of the series)), the activity change, negative = inhibition was 11.6% (inactive) and 5.79% (inactive). For the same molecule, the max response was 14.8% and -11.9% in assay [9] (setting [20]); 24.3% and -12.6% in assay [9] (setting [21]).

As to `O=c1cc(-c2ccccc2)oc2cc(O)c(O)c(O)c12`, in [9] (at 57.5 µM (top of the series)), the activity change, negative = inhibition was 6.99% (inactive). The max response in assay [9] (setting [20]) was -15.3%; in assay [9] (setting [21]), -4.95%.

For `COc1cc(O)c2c(c1)C(=O)c1cc(C)cc(O)c1C2=O`, in assay [9] (at 57.5 µM (top of the series)), the activity change, negative = inhibition is 2.34% (inactive). For the same molecule, the max response in [9] (setting [20]) turned out to be 7.65%; in assay [9] (setting [21]), 11.5%.

Regarding `CC(=O)c1ccc(S(=O)(=O)NC(=O)NC2CCCCC2)cc1`, the Potency entry in assay [1], in [2], in assay [3], in assay [4], in assay [6] and in [13] was “inactive” in each case. The Potency result in assay [14], in [15], in assay [16], in assay [17], in assay [18] and in [19] was “inactive” each time. Besides, the result in assay [5], in [7], in assay [10], in assay [11] and in assay [12] was inactive. The activity change, negative = inhibition in assay [9] (at 25.7 µM (top of the series)) was -0.412% (inactive); in assay [9] (at 57.5 µM (top of the series)) it was 2.09% (inactive). In addition, the max response in [9] (setting [20]) is -7.61% and -6.03%; in [9] (setting [21]), -6.16% and -3.34%.

Take `C[C@@H](O)[C@H]1C(=O)N2C(C(=O)O)=C(S[C@@H]3CN[C@H](C(=O)N(C)C)C3)[C@H](C)[C@H]12`: the activity change, negative = inhibition in [9] (at 25.7 µM (top of the series)) is -1.28% (inactive). Also, the max response is -4.15% in assay [9] (setting [20]) and -5.75% in assay [9] (setting [21]).

As for `CC(=O)CCCCn1c(=O)c2c(ncn2C)n(C)c1=O`, the result in [5], in assay [7], in [10] and in assay [11] was inactive. Moreover, the activity change, negative = inhibition in assay [9] (at 25.7 µM (top of the series)) was -2.17% (inactive); in assay [9] (at 57.5 µM (top of the series)) it was 7.3% (inactive). Moreover, the max response in [9] (setting [20]) is 6.56% and 15.7%; in assay [9] (setting [21]) it was 4.54% and 26.5%. Also, the Potency result in assay [13], in assay [14], in assay [15], in assay [16], in assay [17] and in [18] was “inactive” throughout. Besides, the Potency result in assay [19] was “inactive”.

With `CC(=O)O[C@]1(C(C)=O)CC[C@H]2[C@@H]3C=C(Cl)C4=CC(=O)[C@@H]5C[C@@H]5[C@]4(C)[C@H]3CC[C@@]21C`, the Potency entry in [1], in assay [2], in assay [3], in assay [4] and in assay [6] was “inactive” in each case.

With `O=C(O)CCc1nc(-c2ccccc2)c(-c2ccccc2)o1`, the call in assay [5], in assay [7], in assay [10], in [11] and in [12] was inactive. Moreover, the activity change, negative = inhibition in assay [9] (at 25.7 µM (top of the series)) is 0.686% (inactive). Moreover, the max response in assay [9] (setting [20]) was 0.745%; in [9] (setting [21]), 2.18%.
